Bioassay records as filed in PubChem BioAssay.
This is a sample that favours compounds with a hit; in the whole collection about 2.4% have one here.
D2 ag-1 = agonists of human D2 dopamine receptor (beta-arrestin). P14416. DiscoveRx PathHunter D2 beta-arrestin, luminescence, 90 min; 100% = 57 uM dopamine signal. activation, % (concentration not given with the values). 360,000 compounds, 0.084% hits; in the data active = activation above about 40%
Target sequence (P14416 whole entry, looked up): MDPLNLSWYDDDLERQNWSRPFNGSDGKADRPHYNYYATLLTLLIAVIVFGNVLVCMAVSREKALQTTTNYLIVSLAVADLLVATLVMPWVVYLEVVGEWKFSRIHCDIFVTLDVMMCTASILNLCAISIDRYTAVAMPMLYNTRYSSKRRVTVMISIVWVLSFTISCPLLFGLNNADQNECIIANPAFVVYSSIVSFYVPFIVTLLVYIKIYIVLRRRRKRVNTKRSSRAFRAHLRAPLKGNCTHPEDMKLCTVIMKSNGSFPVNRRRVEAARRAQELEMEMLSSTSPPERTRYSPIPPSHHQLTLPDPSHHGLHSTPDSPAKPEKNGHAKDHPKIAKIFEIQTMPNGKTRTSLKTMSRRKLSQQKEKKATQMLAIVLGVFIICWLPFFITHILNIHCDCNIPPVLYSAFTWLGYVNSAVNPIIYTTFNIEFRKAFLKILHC
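DiscoveRx PathHunter D2 beta-arrestin cells (2,100/well) attached overnight, then compound-stimulated 90 min at 37 C in HBSS/10 mM HEPES/0.1% Tween-20 buffer; beta-galactosidase complementation read by luminescence after 1 h at ambient temperature. Dopamine 57 uM final (EC100) as control.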
D2 ag-2 = activates the human D2 dopamine receptor; HEK293 T-REx D2 cells, calcium flux agonist mode; activation, % at 2 µM; 340,000 compounds, 0.53% hits; P14416;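 active = activation over 3 SD above normal in the single-dose calcium agonist read, cut at about 30% in these data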
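Agonism scored from kinetic calcium signal (1 read/sec, 180 s) following compound pin transfer, after a 10 s baseline. Cells: HEK293 Trex line expressing inducible D2 receptor coupled to calcium, dye-loaded after overnight culture at 30 C.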
D2 antagonist = antagonists of human D2 dopamine receptor. 340,000 compounds, 2% hits. P14416. HEK293 TREx D2 cells, calcium flux, dopamine EC80. inhibition, % at 10 µM; in the data active = inhibition above about 30%; inactive = below that, where a call was filed
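Compounds are added to dye-loaded, induced HEK293 T-REx cells coupled to calcium release via D2; after a 3 min kinetic read an EC80 dopamine stimulus is given and fluorescence is recorded for 3 more min.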
D2 PAM-1 = positive allosteric modulators of human D2 dopamine receptor; P14416; HEK293 T-REx D2, calcium flux, EC20 dopamine potentiation; potentiation, % at 10 µM; 340,000 compounds, 0.34% hits; AID 485347;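 active = potentiation over 3 SD above the plate norm, cut at about 30% in these data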
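Using a no-wash calcium dye in inducible, force-coupled HEK293 Trex cells expressing D2, we tracked fluorescence each second for 180 s after compound, then for 180 s after EC20 dopamine to detect augmented signalling.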
D2 PAM-2 = potentiates the human D2 dopamine receptor allosterically; 360,000 compounds, 0.23% hits; DiscoveRx D2 beta-arrestin cells, luminescence, 90 min; 100% = 57 uM dopamine signal; AID 624464; P14416; potentiation, % (no concentration beside the values); in the data active = potentiation above about 50%
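PathHunter D2 cells, attached overnight at 37 deg C, received compound in DMSO plus dopamine at EC20 (50 nM final) for 90 min at 37 deg C. Beta-arrestin recruitment was read as luminescence after 1 h with detection reagent at ambient temperature.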
A number is an active result; - = inactive; ? = inconclusive; . = no result given.

SMILES | D2 ag-1 | D2 ag-2 | D2 antagonist | D2 PAM-1 | D2 PAM-2
Cc1nc2ccn(Cc3ccccc3)c(=O)c2cc1C(=O)Nc1ccc(F)cc1Cl | . | - | . | - | .
COc1cc(S(=O)(=O)N2CCCCC2)ccc1NC(=O)c1ccccc1Cl | - | - | - | 48 | -
Cc1ccccc1OCCCCN1CCCCC1 | - | - | 50 | - | -
CCOc1ccc(C(=O)CN2C(=O)NC3(CCCCCC3)C2=O)cc1 | - | - | - | - | -
CCc1c(C(=O)N/N=C/c2cn[nH]c2-c2ccc(F)cc2)csc1C | - | - | 71.1 | - | -
O=C(CCNS(=O)(=O)c1ccc2c(c1)CCN2C(=O)C1CC1)N1CCN(c2ccccc2F)CC1 | . | . | . | - | .
COc1ccc(S(=O)(=O)c2c(Nc3cccc(C)c3C)sc(C(=O)c3ccccc3)c2N)cc1 | . | . | . | - | .
O=C(CC12CC3CC(CC(C3)C1)C2)NCC(c1ccc(F)cc1)N1CCOCC1 (configuration not stated) | - | - | 40.1 | - | -
O=C(Nc1ccc(Cl)cc1)NC1CCCC1Cc1ccco1 (configuration not stated) | - | - | 53.4 | - | -
COc1ccc(NC(=O)Cn2ncc3c4ccccc4n(Cc4ccccc4)c3c2=O)cc1OC | . | - | . | - | .
Clc1ccc(-c2c[n+](Cc3ccc(Cl)c(Cl)c3)c3n2CCC3)cc1 | . | - | 41 | - | .
COc1cc(C(=O)O/N=C2/C=CC(=O)C(C)=C2C)cc(OC)c1OC | ? | - | - | - | 72.0
CCN1CCc2nc(NC(=O)c3ccccc3)sc2C1 | - | - | - | - | -
CC1=Nn2c(nc3sc4c(c3c2=O)CCCC4)SC1 | - | - | 55 | - | -
COc1ccc(CNC(=O)Cn2c(=O)nc(-c3ccccc3F)c3cc(Cl)ccc32)cc1OC | . | - | . | - | .
Cc1cccc(OCCOCCn2c(-c3ccc(Cl)cc3)nc3ccccc3c2=O)c1C | . | - | . | - | .
CN(C)CCCNS(=O)(=O)c1cc(Cl)ccc1Cl | - | - | 38.2 | - | -
C=C(C)Cn1c(SCC(=O)O)nnc1-c1ccccc1 | - | - | - | - | -
COc1ccc(Nc2ccc3c(c2)=NC2(CCCCC2)[N+]=3[O-])cc1 | - | - | - | - | -
O=C(OCCN1C(=O)c2cccc3c(N4CCOCC4)ccc(c23)C1=O)c1cc(Cl)cc(Cl)c1 | . | 48 | - | - | .
Cc1cccc(S(=O)(=O)c2c(N)n(Cc3ccco3)c3nc4ccccc4nc23)c1 | - | - | - | 45 | -
Cc1cc(C)c(NC(=O)CCCn2c(=O)oc3ccccc32)c(C)c1 | - | - | 33.1 | - | -
COc1cc2[nH]c(C(=O)Nc3ccc(F)cc3)cc2c(OC)c1OC | . | - | 89 | - | .
O=C(C[n+]1ccccc1)N/N=C/c1cc(Br)ccc1O | - | - | 36 | - | -
CCCCCCOC(=O)C(C#N)c1nc2ccccc2nc1N1CCCCC1 (configuration not stated) | - | - | - | 35 | -
SMILES | D2 ag-1 | D2 ag-2 | D2 antagonist | D2 PAM-1 | D2 PAM-2
Cc1ccc(N(C(=O)c2csnn2)C(C(=O)NC(C)(C)C)c2cccs2)cc1 (configuration not stated) | - | - | - | - | -
Cc1ccnn2cc3c(=O)n(C)c(=O)n(C)c3c12 | . | - | - | 30.6 | .
O=C(O)c1ccccc1-c1nc2ccccc2[nH]1 | - | - | - | - | -
Cc1ccc(CN2CCCn3nc(C(=O)NCc4ccc(N(C)C)cc4)cc3C2=O)cc1 | . | - | . | - | .
Cc1cc(C)cc(OC(=O)N2CCOCC2)c1 | - | - | 38 | - | -
COc1ccccc1OCC(O)CN1CCN(C(=O)c2ccccc2)CC1 (configuration not stated) | - | 32.5 | - | - | -
O=C(CCCn1c2ccccc2c(=O)c2ccccc21)Nc1cccc(Cl)c1 | . | - | . | - | .
CCCN(Cc1cc2cccc(C)c2[nH]c1=O)C(=O)c1cccc(Cl)c1 | . | - | . | - | .
Cc1ccc(-c2cc(C(F)F)nc(NCc3cccnc3)n2)cc1 | - | - | - | 42 | -
O=C(c1ccc([N+](=O)[O-])cc1)N1CCN(C(=O)c2cccs2)CC1 | - | . | . | - | -
CCCCN(CC)CCNC(=O)c1cc2c(-c3ccccc3F)nn(C)c2s1 | 44 | - | - | - | -
CC1CCN(CC(=O)N2CCc3ccccc32)CC1 | - | - | 54 | - | -
